# Laboratory results published in PubChem BioAssay (NCI).
# Compounds without any hit were thinned out: in the full panel of roughly 83,000, 20% have a hit.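 A percent growth of 40 corresponds to 60% growth inhibition; 0 means no net growth; -100 means all cells died. Active threshold: below 10.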 Active and inactive are the calls of the source.
# System: CAKI-1 renal
# Experiment: NCI-60 one-dose screen, 48 h (100 = growth as untreated, 0 = no growth, -100 = all killed)
# Details: 10 µM unless noted
row,Structure (SMILES),growth
1,CC1CCN(C(=O)OCc2nc3nc(Cl)nc(N4CCOCC4)c3[nH]2)CC1,-73.8% (active)
2,COc1cc(C2CC(c3cccc(Nc4ccncc4)c3)=NN2c2cc(Cl)cc(Cl)c2)cc(OC)c1OC (stereo unspecified),8.57% (active)
3,COC(=O)Nc1ccc(NC(=O)OC)cc1,93.4% (inactive)
4,COc1ccc(C(=O)c2cc3c(N)c(C(=O)Nc4cccc(Cl)c4C)sc3nc2C)cc1,15.6% (inactive)
5,COc1ccc(-c2nc(SC)nc(N3CCOCC3)c2C#N)cc1,81.4% (inactive)
6,CC(=O)NCCCS(=O)(=O)O,88.5% (inactive)
7,Cn1c(COC(=O)NCCN2CCOCC2)nc2c(N3CCOCC3)nc(-c3ccccc3)nc21,-94.8% (active)
8,CC(C)Sc1nc(NN)c(C#N)c(-c2ccccc2)n1,93.6% (inactive)
9,COc1ccc(-c2nc(SCC(C)C)nc(N/N=C(/C)c3ccc(OC)c(OC)c3)c2C#N)cc1,86% (inactive)
10,COc1cc2nnn3c4ncccc4c(N=O)c3c2cc1OC,74.9% (inactive)
11,COc1ccccc1-c1c(-c2ccc(Cl)cc2)c2cc3c(cc2[nH]c1=O)OCCO3,54.9% (inactive)
12,O=S(=O)(NCCNc1nccc(-c2c(-c3ccc(F)c(O)c3)nc3sccn23)n1)c1ccccc1,54.6% (inactive)
13,CC(C)(O)C1CCCN1C(=O)c1ccccc1I (stereo unspecified),88.2% (inactive)
14,O=C(OCc1nc2nc(Cl)nc(N3CCOCC3)c2[nH]1)n1ccnc1,-68.8% (active)
15,Cc1c([N+](=O)[O-])cc(C(C)(C)C)cc1[N+](=O)[O-],98% (inactive)
16,O=C(N/N=C/c1ccc(F)cc1)c1ccccc1Nc1cccc(C(F)(F)F)c1,112% (inactive)
17,COc1cccc(/C=C2\COc3ccc(-c4ccccc4)cc3C2=O)c1,50.8% (inactive)
18,CN1CCN(c2cc(F)c(NC3=C(Cl)C(=O)c4ncccc4C3=O)c(F)c2)CC1,-85.6% (active)
19,Cc1cc(NC(=O)c2cnc(N3CCN(CCOCCOCCOCCOCCC(=O)N[C@H](C(=O)N4C[C@H](O)C[C@H]4C(=O)N[C@@H](C)c4ccc(-c5scnc5C)cc4)C(C)(C)C)CC3)cn2)c2ncccc2c1,42.9% (inactive)
20,COc1ccc(-c2ncc(-c3ccccc3)[nH]2)cc1OC,108% (inactive)
21,O=C(CN1CCOCC1)Nc1ccc2ncnc(Nc3ccc(Oc4cccc(F)c4)c(Cl)c3)c2c1,38.3% (inactive)
22,O=C1Nc2c(ccc(Cl)c2Cl)/C1=C/c1ccc(F)cc1,38% (inactive)
23,COc1ccc(-c2nc(N/N=C/c3c[nH]c4ccccc34)nc(N3CCOCC3)c2C#N)cc1,98% (inactive)

# System: A498 renal
# Experiment: as above
# Details: 10 µM unless noted
row,Structure (SMILES),growth
1,COc1cc(/C=C/C(=O)c2ccc(Nc3ncnc4ccccc34)cc2)cc(OC)c1,85.9% (inactive)
2,COc1ccc(C(=O)c2cc3c(N)c(C(=O)Nc4cccc(OC)c4)sc3nc2C)cc1,-1.41% (active)
3,CCC(C)N(CCNc1cc(OC)cc2cccnc12)CCC(C)C (stereo unspecified),72.9% (inactive)
4,S=c1[nH]cccc1-c1nnc2n1Nc1nc3ccccc3cc1CS2,111% (inactive)
5,NC(=O)C1(N2CCCCC2)CCN(CCCC(=O)c2ccc(F)cc2)CC1,32.8% (inactive)
6,O=S(=O)(c1cccc(NC2=Nc3cccc4cccc2c34)c1)N1CCCC1,75.1% (inactive)
7,OC1(c2ccc(Cl)c(C(F)(F)F)c2)CCN(CCCC(c2ccc(F)cc2)c2ccc(F)cc2)CC1,-92.5% (active)
8,O=c1[nH]nc(-c2ccc(Br)cc2)cc1Cc1ccc(O)cc1,103% (inactive)
9,N/C(=N\N=C\c1cc2ccccc2s1)N/N=C/c1cc2ccccc2s1,96.5% (inactive)
10,COc1ccc(C(=O)c2cc3c(N)c(C(=O)Nc4ccc(Br)cc4)sc3nc2C)cc1,83.9% (inactive)
11,CC1=NNC(=O)C1CCC(=O)N/N=C(\C)c1ccc2ccccc2c1 (stereo unspecified),110% (inactive)
12,O=C(O)c1cn(C2CC2)c2cc(N3CCN(C(=O)C[n+]4cccc5ccccc54)CC3)c(F)cc2c1=O,99.4% (inactive)
13,COc1ccc(Cn2nc(-c3ccccc3)c3c2CCc2cnoc2-3)cc1,58.7% (inactive)
14,O=C(O)CNC(=O)CN1C(=O)c2ccccc2C1=O,104% (inactive)
15,O=C1CCCCCCCCC(O)C(O)CCCC(c2cccs2)O1 (stereo unspecified),102% (inactive)
16,CC1CCN(C(=O)OCc2nc3nc(Cl)nc(N4CCOCC4)c3[nH]2)CC1,42.2% (inactive)
17,COc1cc(C2CC(c3cccc(Nc4ccncc4)c3)=NN2c2cc(Cl)cc(Cl)c2)cc(OC)c1OC (stereo unspecified),84% (inactive)
18,COC(=O)Nc1ccc(NC(=O)OC)cc1,97.2% (inactive)
19,COc1ccc(C(=O)c2cc3c(N)c(C(=O)Nc4cccc(Cl)c4C)sc3nc2C)cc1,-12.4% (active)

row,Structure (SMILES),growth
1,COc1ccc(-c2nc(SC)nc(N3CCOCC3)c2C#N)cc1,63.1% (inactive)
2,CC(=O)NCCCS(=O)(=O)O,93.4% (inactive)
3,Cn1c(COC(=O)NCCN2CCOCC2)nc2c(N3CCOCC3)nc(-c3ccccc3)nc21,30.7% (inactive)
4,CC(C)Sc1nc(NN)c(C#N)c(-c2ccccc2)n1,92.8% (inactive)
5,COc1ccc(-c2nc(SCC(C)C)nc(N/N=C(/C)c3ccc(OC)c(OC)c3)c2C#N)cc1,67.9% (inactive)
6,COc1cc2nnn3c4ncccc4c(N=O)c3c2cc1OC,174% (inactive)
7,COc1ccccc1-c1c(-c2ccc(Cl)cc2)c2cc3c(cc2[nH]c1=O)OCCO3,86.8% (inactive)
8,O=S(=O)(NCCNc1nccc(-c2c(-c3ccc(F)c(O)c3)nc3sccn23)n1)c1ccccc1,109% (inactive)
9,CC(C)(O)C1CCCN1C(=O)c1ccccc1I (stereo unspecified),73.6% (inactive)
10,O=C(OCc1nc2nc(Cl)nc(N3CCOCC3)c2[nH]1)n1ccnc1,-4.23% (active)
11,Cc1c([N+](=O)[O-])cc(C(C)(C)C)cc1[N+](=O)[O-],93.8% (inactive)
12,O=C(N/N=C/c1ccc(F)cc1)c1ccccc1Nc1cccc(C(F)(F)F)c1,70.8% (inactive)
13,COc1cccc(/C=C2\COc3ccc(-c4ccccc4)cc3C2=O)c1,45.6% (inactive)
14,CN1CCN(c2cc(F)c(NC3=C(Cl)C(=O)c4ncccc4C3=O)c(F)c2)CC1,80.1% (inactive)
15,Cc1cc(NC(=O)c2cnc(N3CCN(CCOCCOCCOCCOCCC(=O)N[C@H](C(=O)N4C[C@H](O)C[C@H]4C(=O)N[C@@H](C)c4ccc(-c5scnc5C)cc4)C(C)(C)C)CC3)cn2)c2ncccc2c1,78.6% (inactive)
16,COc1ccc(-c2ncc(-c3ccccc3)[nH]2)cc1OC,89.2% (inactive)
17,O=C(CN1CCOCC1)Nc1ccc2ncnc(Nc3ccc(Oc4cccc(F)c4)c(Cl)c3)c2c1,63.2% (inactive)
18,O=C1Nc2c(ccc(Cl)c2Cl)/C1=C/c1ccc(F)cc1,92.5% (inactive)
19,COc1ccc(-c2nc(N/N=C/c3c[nH]c4ccccc34)nc(N3CCOCC3)c2C#N)cc1,51.2% (inactive)
